# CYP2C9 activ: increases human cytochrome P450 2C9 activity; P11712; activation factor at 5 µM; recombinant CYP2C9, luciferin-H conversion, luminescence; stronger effect = higher value; factor 1 = untreated enzyme, 0 = blocked; 96,000 tested, 1.4% active; AID 1024;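 active = activation factor of 2 or more for CYP2C9 at a 5 µM dose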;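 also: 0 = sulfaphenazole-blocked wells and 1 = vehicle-only wells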
# Target sequence (P11712 whole entry, looked up): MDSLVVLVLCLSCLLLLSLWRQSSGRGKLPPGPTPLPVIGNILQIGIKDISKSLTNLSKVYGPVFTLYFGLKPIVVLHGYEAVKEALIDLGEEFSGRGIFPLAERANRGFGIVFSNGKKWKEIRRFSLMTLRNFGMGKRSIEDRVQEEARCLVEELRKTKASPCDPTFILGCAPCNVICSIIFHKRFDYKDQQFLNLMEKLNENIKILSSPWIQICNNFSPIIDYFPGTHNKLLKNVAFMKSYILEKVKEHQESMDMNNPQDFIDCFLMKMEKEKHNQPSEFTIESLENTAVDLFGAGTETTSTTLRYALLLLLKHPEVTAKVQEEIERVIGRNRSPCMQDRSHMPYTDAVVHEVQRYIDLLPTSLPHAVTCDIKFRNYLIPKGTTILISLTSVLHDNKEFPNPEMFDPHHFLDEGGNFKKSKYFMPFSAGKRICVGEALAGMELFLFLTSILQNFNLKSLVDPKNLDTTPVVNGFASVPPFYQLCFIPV
# CYP2C19 inhib: inhibitors of human CYP2C19; P33261; AID 778; 96,000 tested, 21% active; inhibition, % at 5 µM; CYP2C19 Supersomes, luciferin-H EGE luminescence, 30 min;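 active = CYP2C19 inhibition above a set limit at 5 µM in the primary screen, cut at about 50% in these data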;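 also: plate controls were negative control wells for no effect and 2.5 mM tranylcypromine positive control for full effect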
# CYP2C19 activ: increases human CYP2C19 enzyme activity; 96,000 tested, under 10 active; AID 1025; P33261; activation factor at 5 µM; recombinant CYP2C19, luciferin-H EGE luminescence; stronger effect = higher value; 0 = fully inhibited enzyme, 1 = untreated enzyme;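 active = activation factor of at least 2 at 5 µM in the primary screen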;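 also: 0 = wells with 2.5 mM tranylcypromine and 1 = vehicle-only wells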
# CYP2C9 inh: blocks human cytochrome P450 2C9. 96,000 tested, 20% active. P11712. CYP2C9 Supersomes, luciferin-H conversion, luminescence. AID 777. inhibition, % at 5 µM;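 active = blocking of liver enzyme CYP2C9 beyond about 50% at 5 µM, limit read from the data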
# Measles CPE: protection of cells from measles virus. Measles virus-infected cells, CPE protection, absorbance. protection (pct of control), % at 4 µM. 140,000 tested, 1.5% active. AID 841; in the data active = protection mostly above about 24%, no sharp cut-off; inactive = mostly below about 26%
# The depositor's hits bear a star; · = no result shown; ! = not active in a repeat. Hits are enriched below; roughly 22% of the tested compounds scored in any of these assays.
SMILES,CYP2C9 activ,CYP2C19 inhib,CYP2C19 activ,CYP2C9 inh,Measles CPE
Cc1cccc(-c2nc(CS(=O)CC(=O)N3CCCCC3)c(C)o2)c1 (stereo unspecified),0.3,23.2,0.8,69.9*,40.2
O=C(CN(Cc1ccccc1)S(=O)(=O)c1ccccc1)N/N=C/c1ccc2c(c1)OCO2,0.3,53.1*,0.5,74.2*,17.4
Cc1ccc2[nH]c3c(c2c1)CN(C(=O)CN1CCN(c2cccc(C)c2C)CC1)CC3,0.1,49.1,0.5,88.7*,7.1
O=C(Cn1nc(-c2ccccc2F)ccc1=O)Nc1ccc(S(=O)(=O)N2CCCCCC2)cc1,·,·,·,·,4.9
COc1cccc(C(=O)N2CCN(C(=O)c3cccc(F)c3)CC2)c1,·,·,·,·,14.9
CSC(=NC#N)N1CCN(c2ccccc2)CC1,1,50.8*,0.5,-4.5,2.6
O=C(Oc1ccc2ccc(OC(=O)N3CCOCC3)cc2c1)N1CCOCC1,1.1,-4.9,1,-7.7,5.2
CCCNS(=O)(=O)c1ccc(Oc2ncc(C(F)(F)F)cc2Cl)cc1,0.3,87.1*,0.1,67.3*,11.5
Cc1cc(C(=O)NNC(=S)NCC(C)C)cs1,·,·,·,·,18.7
COc1cc(OC)cc(C(=O)NCCNC(=O)c2ccccc2)c1,0.5,53.3*,0.5,46.4,4.1
COC(=O)NC(=C(Cl)Cl)S(=O)(=O)c1ccccc1,1.1,-2.9,1,-12.1,3.8
NC(=O)Cn1c(=O)n(Cc2ccco2)c(=O)c2c3c(sc21)CCCCC3,0.8,20.8,0.8,18.2,5.0
O=C(Nc1ccc(N2CCN(C(=O)c3ccco3)CC2)c(Cl)c1)c1c(F)c(F)c(F)c(F)c1F,0.3,68.2*,0.3,72.6*,3.7
CS(=O)(=O)N(CC(=O)N1CCCCC1)Cc1ccc(Cl)cc1,·,·,·,·,18.8
Cc1[nH]n(-c2ccccc2)c(=O)c1N=Nc1nccs1,0.4,7.2,0.9,57.7*,8.6
CNc1oc(-c2ccccc2Cl)nc1P(=O)(c1ccccc1)c1ccccc1,·,·,·,·,2.4
CCOC(=O)C1=C(O)/C(=C\c2ccc(CNC(=O)C(=O)Nc3ccc(C)c(C)c3)o2)N=C1C,0.2,55.2*,0.4,82.6*,1.4
COc1ccc(-c2[nH]c3ccccc3c2SCCNC(=O)c2ccccc2)cc1,·,·,·,·,32.4*
CCOc1ccc(S(=O)(=O)Nc2cccc(C(=O)N3CCN(c4ccc(OC)cc4)CC3)c2)cc1,0.4,61.8*,0.4,60.3*,83.6*
COc1ccc(CN(C)Cc2ccccc2)c(OC)c1OC,·,·,·,·,7.2
COCCN(C(=O)Cc1cccs1)c1nnc(-c2ccncc2)s1,0.3,97.5*,0,73.2*,11.3
O=C(O)c1cccc(Oc2ccccc2[N+](=O)[O-])c1,·,·,·,·,19.8
Fc1ccc(Cn2nnnc2C(c2ccc(Cl)cc2)N2CCSCC2)cc1 (stereo unspecified),0.3,94.2*,0.1,69.4*,10.9
CNC(=O)c1ccc(-c2sc3nc(N4CCOCC4)c4c(c3c2N)CCCC4)o1,0.1,91.9*,0.1,94.2*,22.0
CCCCCC(=O)NC(=S)Nc1ccc(N2CCOCC2)cc1,·,·,·,·,17.4
SMILES,CYP2C9 activ,CYP2C19 inhib,CYP2C19 activ,CYP2C9 inh,Measles CPE
O=C(c1ccccc1)N1CCCC(c2ccc(Cl)cc2)=N1,0.6,56.8*,0.4,44.8,6.5
O=C(c1ccc(Cn2cc(Br)cn2)o1)n1cccn1,0.8,54.7*,0.5,21.2,4.6
CC1Cc2nc(SCC(=O)N3CCCc4ccccc43)n(C)c(=O)c2S1 (stereo unspecified),·,·,·,·,8.8
Cc1ccc2nc(C3CCN(CC(=O)Nc4ccc5c(c4)OCCO5)CC3)[nH]c2c1,0.2,80.2*,0.2,77.8*,11.5
O=C(Cn1nnc(-c2ccccc2)n1)NCc1cccs1,1,71.6*,0.3,2.9,14.1
CCOc1ccc(Nc2nc(Cc3nnc(SCC(=O)N(CC)CC)n3C)cs2)cc1,·,·,·,·,7.3
CC(C)/C=N\NC(=O)CCCCC(=O)N/N=C/C(C)C,·,·,·,·,38.2
CN(CC(=O)OCC(=O)NC(=O)c1cccn1C)S(=O)(=O)c1ccc(Cl)cc1,1,1.3,1,0.4,1.3
COc1cc(Cl)c(S(=O)(=O)NCc2ccccn2)cc1Cl,1.3,81.2*,0.2,-31.4,1.1
COc1cc(/C=N/OCC(=O)Nc2cc(C)cc(C)c2)ccc1OCc1ccc(Cl)cc1,·,·,·,·,6.7
COc1ccc(N2CCN(C(=O)CSc3ncnc4c3cnn4-c3ccccc3C)CC2)cc1,1,-2.4,1,1.5,11.5
O=C1c2cccc3c(Cl)ccc(c23)C(=O)N1O,0.9,3.5,1,6.7,8.4
O=C(CNCC1CCCCC1)Nc1ccccc1N1CCCCC1,0.5,73.9*,0.3,48.0,8.6
O=c1c2ccccc2n2c(-c3ccc(F)cc3)nnc2n1Cc1ccccc1,·,·,·,·,4.7
Cc1ccc(C)c2[nH]c(=O)c(CN(Cc3nnnn3C3CCCCC3)CC3CCCO3)cc12 (stereo unspecified),0.4,92.8*,0.1,64.7*,8.3
Cn1c2ccccc2c2ncn(CCCN3CCOCC3)c(=O)c21,1.1,22.4,0.8,-6.8,17.1
CCOc1c(C)cc(-c2ncccc2O)cc1C,0.8,68.9*!,0.3,21.6,5.0
CSCc1cc(N(C)C)nc(SCc2ccc(Cl)c(Cl)c2)n1,0.3,71.6*,0.3,71.3*,3.6
O=C1NC(Nc2ccccn2)(C(F)(F)F)C(=O)N1c1ccc(F)cc1 (stereo unspecified),1.1,8.8,0.9,-6.8,11.6
O=C(COC(=O)c1cccs1)Nc1nc(-c2ccccc2)cs1,·,·,·,·,16.9
COc1ccc(C(NC(=O)N2CC(C)OC(C)C2)C(Cl)(Cl)Cl)cc1F (stereo unspecified),·,·,·,·,8.2
N=c1sccn1CC(=O)NC(=O)NC1CCCC1,·,·,·,·,8.1
Cc1oc(/N=C/c2c(O)ccc3ccccc23)c(C#N)c1C,0.8,6.8,0.9,19.9,·
Cc1ccc(C2(CC(=O)Nc3nccs3)CCOC(C(C)C)C2)cc1 (stereo unspecified),·,·,·,·,20.0
Brc1ccccc1-c1nnc(CSc2nncn2-c2ccccc2)o1,2.4*,68.2*,0.3,-135.6,7.6
C=C(C)Cn1c(=O)c2c(nc3n2CCN3c2cccc(Cl)c2C)n(C)c1=O,0.5,6.5,0.9,50.4*,·
CCOc1ccccc1NC(=O)C1C2C=CC(O2)C1C(=O)O (stereo unspecified),1.2,0.8,1,-18.6,6.6

# Bioassay records from PubChem BioAssay.
